In the supplement of paper PMC12067093, “Discovery and optimisation of a covalent ligand for TRIM25 and its application to targeted protein ubiquitination” (Chemical Science, 2025):
The full data set covers some 21,000 targets. This sample favours those with the largest changes.

Compound: Cc1cc(ccc1-c1ccccc1)C(=O)N1CCCN(CC1)C(=O)CCl [compound 10]
Assay: probe-labelled cysteine peptide fold change vs DMSO (competition) (log2 fold change); higher = less target engagement (more negative = stronger competition)
Settings: 10 µM; THP-1; incubation time: 4 h
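Note: competitive profiling in live THP-1 cells: cysteine peptides tagged with an iodoacetamide desthiobiotin (IA-DTB) probe, intensity after compound treatment relative to DMSO-treated cells.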

UniProt Q86UV5, sequence (Q86UV5 whole entry, looked up): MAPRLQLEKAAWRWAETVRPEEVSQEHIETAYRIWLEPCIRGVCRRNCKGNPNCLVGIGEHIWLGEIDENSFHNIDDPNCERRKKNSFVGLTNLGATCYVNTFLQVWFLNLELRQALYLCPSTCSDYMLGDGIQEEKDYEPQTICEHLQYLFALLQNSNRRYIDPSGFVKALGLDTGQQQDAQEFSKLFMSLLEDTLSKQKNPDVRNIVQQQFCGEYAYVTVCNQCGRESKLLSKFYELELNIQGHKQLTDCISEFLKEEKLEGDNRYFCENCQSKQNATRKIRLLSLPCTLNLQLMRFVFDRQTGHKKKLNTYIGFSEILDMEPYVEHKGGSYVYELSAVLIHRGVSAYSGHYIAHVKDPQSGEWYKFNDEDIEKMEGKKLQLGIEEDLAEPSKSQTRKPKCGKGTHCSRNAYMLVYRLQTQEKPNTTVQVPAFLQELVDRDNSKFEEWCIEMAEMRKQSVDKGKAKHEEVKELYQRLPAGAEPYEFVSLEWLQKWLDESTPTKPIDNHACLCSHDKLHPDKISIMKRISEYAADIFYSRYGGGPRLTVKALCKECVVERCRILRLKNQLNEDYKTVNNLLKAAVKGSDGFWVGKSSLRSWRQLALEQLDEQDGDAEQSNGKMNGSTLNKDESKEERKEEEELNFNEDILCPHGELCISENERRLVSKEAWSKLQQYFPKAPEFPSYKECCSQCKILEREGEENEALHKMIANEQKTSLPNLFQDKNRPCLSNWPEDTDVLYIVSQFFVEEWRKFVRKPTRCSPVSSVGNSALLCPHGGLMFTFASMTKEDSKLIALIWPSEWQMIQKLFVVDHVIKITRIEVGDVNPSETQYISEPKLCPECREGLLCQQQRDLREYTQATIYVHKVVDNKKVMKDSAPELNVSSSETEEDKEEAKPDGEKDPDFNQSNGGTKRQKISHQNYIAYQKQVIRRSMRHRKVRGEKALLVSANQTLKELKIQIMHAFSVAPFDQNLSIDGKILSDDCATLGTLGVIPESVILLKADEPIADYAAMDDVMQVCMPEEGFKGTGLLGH
UniProt Q70CQ2, sequence (Q70CQ2 whole entry, looked up): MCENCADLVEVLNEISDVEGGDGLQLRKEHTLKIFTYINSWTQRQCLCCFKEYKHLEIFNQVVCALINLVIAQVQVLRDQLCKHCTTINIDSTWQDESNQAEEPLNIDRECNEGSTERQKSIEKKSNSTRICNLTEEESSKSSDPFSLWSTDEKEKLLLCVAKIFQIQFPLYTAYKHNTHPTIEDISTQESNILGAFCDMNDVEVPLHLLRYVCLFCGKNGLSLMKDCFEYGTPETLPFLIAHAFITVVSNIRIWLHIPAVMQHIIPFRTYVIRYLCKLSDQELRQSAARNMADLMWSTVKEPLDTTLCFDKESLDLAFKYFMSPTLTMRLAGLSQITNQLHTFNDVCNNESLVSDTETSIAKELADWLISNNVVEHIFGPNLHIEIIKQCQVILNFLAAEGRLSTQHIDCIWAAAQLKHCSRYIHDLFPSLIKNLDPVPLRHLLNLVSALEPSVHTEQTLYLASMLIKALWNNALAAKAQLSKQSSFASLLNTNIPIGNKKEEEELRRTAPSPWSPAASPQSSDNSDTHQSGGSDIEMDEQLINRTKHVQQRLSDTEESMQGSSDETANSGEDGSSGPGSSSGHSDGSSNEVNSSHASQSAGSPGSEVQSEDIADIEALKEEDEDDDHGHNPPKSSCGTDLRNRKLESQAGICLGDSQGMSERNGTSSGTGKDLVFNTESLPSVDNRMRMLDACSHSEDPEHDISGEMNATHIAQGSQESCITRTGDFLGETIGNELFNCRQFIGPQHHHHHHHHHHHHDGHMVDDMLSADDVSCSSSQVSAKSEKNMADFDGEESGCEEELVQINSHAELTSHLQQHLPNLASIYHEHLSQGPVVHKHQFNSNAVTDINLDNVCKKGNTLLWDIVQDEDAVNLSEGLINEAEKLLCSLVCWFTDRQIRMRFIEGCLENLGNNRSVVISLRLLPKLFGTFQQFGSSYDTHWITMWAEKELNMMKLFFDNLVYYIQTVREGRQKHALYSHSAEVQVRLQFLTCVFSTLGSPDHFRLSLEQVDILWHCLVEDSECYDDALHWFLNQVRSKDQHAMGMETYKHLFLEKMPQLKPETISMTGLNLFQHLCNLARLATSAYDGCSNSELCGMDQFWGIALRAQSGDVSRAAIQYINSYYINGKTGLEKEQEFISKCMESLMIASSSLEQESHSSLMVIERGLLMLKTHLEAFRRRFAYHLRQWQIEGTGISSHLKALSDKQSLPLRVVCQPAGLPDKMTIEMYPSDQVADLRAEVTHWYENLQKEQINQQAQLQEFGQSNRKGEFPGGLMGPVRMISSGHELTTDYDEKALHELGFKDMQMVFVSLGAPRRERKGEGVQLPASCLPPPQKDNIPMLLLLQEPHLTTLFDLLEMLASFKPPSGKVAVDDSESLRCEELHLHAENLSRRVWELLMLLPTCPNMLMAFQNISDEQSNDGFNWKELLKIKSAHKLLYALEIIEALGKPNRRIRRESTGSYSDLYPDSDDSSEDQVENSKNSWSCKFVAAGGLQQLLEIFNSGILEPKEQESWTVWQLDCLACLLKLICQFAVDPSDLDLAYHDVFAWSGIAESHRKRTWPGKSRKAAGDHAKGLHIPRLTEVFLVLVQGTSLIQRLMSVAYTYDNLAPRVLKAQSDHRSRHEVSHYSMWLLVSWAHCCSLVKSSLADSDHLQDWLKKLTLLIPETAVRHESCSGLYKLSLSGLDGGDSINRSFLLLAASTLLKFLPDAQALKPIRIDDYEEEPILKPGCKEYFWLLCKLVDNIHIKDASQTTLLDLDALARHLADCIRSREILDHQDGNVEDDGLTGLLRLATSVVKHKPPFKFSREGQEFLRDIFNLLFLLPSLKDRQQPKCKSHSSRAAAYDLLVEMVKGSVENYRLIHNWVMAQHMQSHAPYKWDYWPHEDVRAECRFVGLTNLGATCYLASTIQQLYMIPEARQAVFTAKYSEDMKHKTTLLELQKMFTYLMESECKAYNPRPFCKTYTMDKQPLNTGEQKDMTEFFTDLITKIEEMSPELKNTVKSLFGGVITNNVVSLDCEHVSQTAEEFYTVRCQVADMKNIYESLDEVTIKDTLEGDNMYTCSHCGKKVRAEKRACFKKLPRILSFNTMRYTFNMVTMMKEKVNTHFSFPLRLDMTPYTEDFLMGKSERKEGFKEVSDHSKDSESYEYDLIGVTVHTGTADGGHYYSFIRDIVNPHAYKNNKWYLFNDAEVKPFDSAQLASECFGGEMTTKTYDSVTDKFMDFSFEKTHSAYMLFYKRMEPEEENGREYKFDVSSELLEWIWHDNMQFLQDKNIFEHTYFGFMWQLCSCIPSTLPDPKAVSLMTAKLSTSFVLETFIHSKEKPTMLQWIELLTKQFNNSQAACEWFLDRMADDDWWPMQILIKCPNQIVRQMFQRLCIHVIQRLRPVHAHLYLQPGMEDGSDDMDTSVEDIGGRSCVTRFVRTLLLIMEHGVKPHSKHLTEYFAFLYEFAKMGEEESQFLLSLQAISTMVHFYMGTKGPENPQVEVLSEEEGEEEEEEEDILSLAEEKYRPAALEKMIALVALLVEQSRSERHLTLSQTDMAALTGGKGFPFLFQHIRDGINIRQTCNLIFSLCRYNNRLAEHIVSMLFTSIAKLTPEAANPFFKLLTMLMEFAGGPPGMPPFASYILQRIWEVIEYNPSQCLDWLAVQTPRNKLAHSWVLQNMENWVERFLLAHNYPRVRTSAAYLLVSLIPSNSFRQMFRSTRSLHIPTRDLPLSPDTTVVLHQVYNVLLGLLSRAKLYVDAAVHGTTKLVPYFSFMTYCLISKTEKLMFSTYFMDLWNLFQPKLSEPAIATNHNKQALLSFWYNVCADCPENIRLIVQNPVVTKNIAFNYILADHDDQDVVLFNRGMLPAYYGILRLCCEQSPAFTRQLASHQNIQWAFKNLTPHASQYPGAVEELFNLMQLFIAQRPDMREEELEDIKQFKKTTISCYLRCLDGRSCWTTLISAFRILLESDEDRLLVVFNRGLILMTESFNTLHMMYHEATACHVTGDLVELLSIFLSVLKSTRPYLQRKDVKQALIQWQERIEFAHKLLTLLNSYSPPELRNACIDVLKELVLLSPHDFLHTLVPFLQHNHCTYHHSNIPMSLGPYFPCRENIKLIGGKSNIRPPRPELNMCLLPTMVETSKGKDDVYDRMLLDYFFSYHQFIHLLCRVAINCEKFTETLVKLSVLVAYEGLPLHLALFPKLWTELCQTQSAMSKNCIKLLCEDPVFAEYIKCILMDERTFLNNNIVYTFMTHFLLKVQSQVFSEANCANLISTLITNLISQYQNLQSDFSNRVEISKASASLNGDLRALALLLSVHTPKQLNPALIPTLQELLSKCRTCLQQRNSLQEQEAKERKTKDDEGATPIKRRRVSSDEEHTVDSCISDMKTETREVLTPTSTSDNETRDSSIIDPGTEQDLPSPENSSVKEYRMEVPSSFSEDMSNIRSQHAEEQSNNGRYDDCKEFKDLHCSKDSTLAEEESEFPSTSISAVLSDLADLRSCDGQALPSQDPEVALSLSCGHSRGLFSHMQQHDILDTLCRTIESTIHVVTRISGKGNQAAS
UniProt Q8NEZ2, sequence (Q8NEZ2 whole entry): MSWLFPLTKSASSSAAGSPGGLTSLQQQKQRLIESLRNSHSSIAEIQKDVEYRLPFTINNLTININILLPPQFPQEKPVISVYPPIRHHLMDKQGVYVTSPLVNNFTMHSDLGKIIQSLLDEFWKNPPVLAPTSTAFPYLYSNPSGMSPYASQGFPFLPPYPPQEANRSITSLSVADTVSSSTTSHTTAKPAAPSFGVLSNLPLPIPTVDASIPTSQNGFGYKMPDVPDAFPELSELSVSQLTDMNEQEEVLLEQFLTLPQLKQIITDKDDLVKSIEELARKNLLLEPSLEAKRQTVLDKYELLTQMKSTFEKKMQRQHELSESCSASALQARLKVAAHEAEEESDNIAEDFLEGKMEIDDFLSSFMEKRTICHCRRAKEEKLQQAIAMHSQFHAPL
UniProt P60604, sequence (P60604 whole entry): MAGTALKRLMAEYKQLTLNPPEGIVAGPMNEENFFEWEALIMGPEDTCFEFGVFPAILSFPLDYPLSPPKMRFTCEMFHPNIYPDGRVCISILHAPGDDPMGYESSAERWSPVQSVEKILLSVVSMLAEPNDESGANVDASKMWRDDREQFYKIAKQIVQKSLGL

Target	probe-labelled cysteine peptide fold change
TRIM59_Q8IWR1_10+13_MHNFEEELTCPICYSIFEDPR<|>IFT80_Q9P2H3-3_10+13_MHNFEEELTCPICYSIFEDPR (UniProt Q9P2H3+Q8IWR1)	-0.194
TRMT11_Q7Z4G4_161_KPQHVFSVLEDYGLDPNCIPENPHNIYFGR (UniProt Q7Z4G4)	-0.0115
UROS_P10746_119_IGLDTEGETCGNAEK (UniProt P10746)	-0.0553
UBR7_Q8N806_137_YNDNFFGLYCICK (UniProt Q8N806)	0.0481
UBE3D_Q7Z6J8_52_TPEGCTEIQLPAEVR (UniProt Q7Z6J8)	0.0793
VPS13C_Q709C8_2289_GIEHSLIEENCGVVVESIQVTLECGLGHR (UniProt Q709C8)	-0.105
TTC17_Q96AE7_725_CPECENSLK (UniProt Q96AE7)	0.113
UFC1_Q9Y3C8_116_ICLTDHFKPLWAR (UniProt Q9Y3C8)	-0.183
TRIM28_Q13263_717_VLLALFCHEPCR (UniProt Q13263)	0.00318
VPS33B_Q9H267_259_CGSVDFGPEVTSSDK (UniProt Q9H267)	0.169
TRIM5_Q9C035_95_VDHCAR (UniProt Q9C035)	-0.107
UBA6_A0AVT1_721_ALQLLHCFPLDIR	0.0248
UBL7_Q96S82_66_LQESVPDPELIDLIYCGR (UniProt Q96S82)	-0.109
USP48_Q86UV5_145_DYEPQTICEHLQYLFALLQNSNRR (UniProt Q86UV5)	0.119
USP34_Q70CQ2_3118_SNIRPPRPELNMCLLPTMVETSK (UniProt Q70CQ2)	0.146
VPS37A_Q8NEZ2_375_TICHCR (UniProt Q8NEZ2)	0.41
TPP1_O14773_365_GLTLLFASGDSGAGCWSVSGR (UniProt O14773)	-0.146
UBE2G2_P60604_75_FTCEMFHPNIYPDGR (UniProt P60604)	-0.0589
TRAPPC11_Q7Z392_615_ADCPHPIR (UniProt Q7Z392)	0.126

Target	probe-labelled cysteine peptide fold change
TRAPPC6A_O75865_124_FLAFTCGLLR (UniProt O75865)	0.203
UBA7_P41226_829_CQNYGIPPVNR (UniProt P41226)	-0.03
TRIM25_Q14258_498_FTYCSQVLGLHCYK (UniProt Q14258)	-1.23
UBAP1_Q9NZ09_243_ATLDFKPLHKPNGFITLPQLGNCEK (UniProt Q9NZ09)	-0.239
UBR7_Q8N806_99+101_CDCGNSK (UniProt Q8N806)	-0.364
UNC45A_Q9H3U1_503_ALVGLCK (UniProt Q9H3U1)	0.0377
TYK2_P29597_736_NLVHGNVCGR (UniProt P29597)	-0.00731
UHRF2_Q96PU4_42_VWALFDVRPECQR (UniProt Q96PU4)	-0.064
VRK3_Q8IV63_418_FVDKPGPFVGPCGHWIRPSETLQK (UniProt Q8IV63)	-0.347
UQCRC1_P31930_154_AVELLGDIVQNCSLEDSQIEK (UniProt P31930)	0.114
TUBG1_P23258_138_IHEDIFDIIDREADGSDSLEGFVLCHSIAGGTGSGLGSYLLER<|>TUBG2_Q9NRH3_138_IHEDIFDIIDREADGSDSLEGFVLCHSIAGGTGSGLGSYLLER (UniProt Q9NRH3+P23258)	0.194
UCHL3_P15374_95_QTISNACGTIGLIHAIANNK (UniProt P15374)	-0.157
VARS2_Q5ST30_549_QLWWGHQIPAYLVVEDHAQGEEDCWVVGR (UniProt Q5ST30)	0.149
USP8_P40818_809_NCYQDDINR (UniProt P40818)	-0.199
TRIM59_Q8IWR1_208_SFLTALCDVGNLINQEYTPQIER<|>IFT80_Q9P2H3-3_208_SFLTALCDVGNLINQEYTPQIER (UniProt Q9P2H3+Q8IWR1)	0.237
USP24_Q9UPU5_995_QLCSPVDNIQIFTNDSLLTVNK (UniProt Q9UPU5)	0.165
TRIM56_Q9BRZ2_41_TLPCLHTYCQDCLAQLADGGR (UniProt Q9BRZ2)	0.238
VCPIP1_Q96JH7_517_NYSFPLNNLVCSYDSVK (UniProt Q96JH7)	0.0884
UGGT1_Q9NYU2_1475+1479_SLPQEWLWCETWCDDASK (UniProt Q9NYU2)	-0.291

Same assay, conditions: 50 µM; THP-1; incubation time: 4 h

Target	probe-labelled cysteine peptide fold change
TRIM59_Q8IWR1_10+13_MHNFEEELTCPICYSIFEDPR<|>IFT80_Q9P2H3-3_10+13_MHNFEEELTCPICYSIFEDPR (UniProt Q9P2H3+Q8IWR1)	-1.63
TRMT11_Q7Z4G4_161_KPQHVFSVLEDYGLDPNCIPENPHNIYFGR (UniProt Q7Z4G4)	-0.0241
UROS_P10746_119_IGLDTEGETCGNAEK (UniProt P10746)	-0.0029
UBR7_Q8N806_137_YNDNFFGLYCICK (UniProt Q8N806)	-0.0777
UBE3D_Q7Z6J8_52_TPEGCTEIQLPAEVR (UniProt Q7Z6J8)	0.147
VPS13C_Q709C8_2289_GIEHSLIEENCGVVVESIQVTLECGLGHR (UniProt Q709C8)	-0.0661
TTC17_Q96AE7_725_CPECENSLK (UniProt Q96AE7)	0.453
UFC1_Q9Y3C8_116_ICLTDHFKPLWAR (UniProt Q9Y3C8)	-1.26
TRIM28_Q13263_717_VLLALFCHEPCR (UniProt Q13263)	0.0176
VPS33B_Q9H267_259_CGSVDFGPEVTSSDK (UniProt Q9H267)	0.293
TRIM5_Q9C035_95_VDHCAR (UniProt Q9C035)	-0.113
UBA6_A0AVT1_721_ALQLLHCFPLDIR	0.215
UBL7_Q96S82_66_LQESVPDPELIDLIYCGR (UniProt Q96S82)	-0.328
USP48_Q86UV5_145_DYEPQTICEHLQYLFALLQNSNRR (UniProt Q86UV5)	0.166
USP34_Q70CQ2_3118_SNIRPPRPELNMCLLPTMVETSK (UniProt Q70CQ2)	-0.174
VPS37A_Q8NEZ2_375_TICHCR (UniProt Q8NEZ2)	1.08
TPP1_O14773_365_GLTLLFASGDSGAGCWSVSGR (UniProt O14773)	0.0356
UBE2G2_P60604_75_FTCEMFHPNIYPDGR (UniProt P60604)	-0.214
TRAPPC11_Q7Z392_615_ADCPHPIR (UniProt Q7Z392)	0.142

Target	probe-labelled cysteine peptide fold change
TRAPPC6A_O75865_124_FLAFTCGLLR (UniProt O75865)	0.608
UBA7_P41226_829_CQNYGIPPVNR (UniProt P41226)	0.153
TRIM25_Q14258_498_FTYCSQVLGLHCYK (UniProt Q14258)	-2.92
UBAP1_Q9NZ09_243_ATLDFKPLHKPNGFITLPQLGNCEK (UniProt Q9NZ09)	-1.36
UBR7_Q8N806_99+101_CDCGNSK (UniProt Q8N806)	-1.41
UNC45A_Q9H3U1_503_ALVGLCK (UniProt Q9H3U1)	-0.217
TYK2_P29597_736_NLVHGNVCGR (UniProt P29597)	-0.24
UHRF2_Q96PU4_42_VWALFDVRPECQR (UniProt Q96PU4)	0.118
VRK3_Q8IV63_418_FVDKPGPFVGPCGHWIRPSETLQK (UniProt Q8IV63)	-1.2
UQCRC1_P31930_154_AVELLGDIVQNCSLEDSQIEK (UniProt P31930)	0.272
TUBG1_P23258_138_IHEDIFDIIDREADGSDSLEGFVLCHSIAGGTGSGLGSYLLER<|>TUBG2_Q9NRH3_138_IHEDIFDIIDREADGSDSLEGFVLCHSIAGGTGSGLGSYLLER (UniProt Q9NRH3+P23258)	-0.0593
UCHL3_P15374_95_QTISNACGTIGLIHAIANNK (UniProt P15374)	-1.45
VARS2_Q5ST30_549_QLWWGHQIPAYLVVEDHAQGEEDCWVVGR (UniProt Q5ST30)	0.141
USP8_P40818_809_NCYQDDINR (UniProt P40818)	-1.27
TRIM59_Q8IWR1_208_SFLTALCDVGNLINQEYTPQIER<|>IFT80_Q9P2H3-3_208_SFLTALCDVGNLINQEYTPQIER (UniProt Q9P2H3+Q8IWR1)	-0.00617
USP24_Q9UPU5_995_QLCSPVDNIQIFTNDSLLTVNK (UniProt Q9UPU5)	0.107
TRIM56_Q9BRZ2_41_TLPCLHTYCQDCLAQLADGGR (UniProt Q9BRZ2)	0.113
VCPIP1_Q96JH7_517_NYSFPLNNLVCSYDSVK (UniProt Q96JH7)	0.1
UGGT1_Q9NYU2_1475+1479_SLPQEWLWCETWCDDASK (UniProt Q9NYU2)	-0.0794
